# How the values were obtained:
# [1] = target: T1, Serine/threonine-protein kinase BRSK1 (Homo sapiens) (UniProt Q8TDC3); settings: at 1 µM
# T1 sequence (whole entry): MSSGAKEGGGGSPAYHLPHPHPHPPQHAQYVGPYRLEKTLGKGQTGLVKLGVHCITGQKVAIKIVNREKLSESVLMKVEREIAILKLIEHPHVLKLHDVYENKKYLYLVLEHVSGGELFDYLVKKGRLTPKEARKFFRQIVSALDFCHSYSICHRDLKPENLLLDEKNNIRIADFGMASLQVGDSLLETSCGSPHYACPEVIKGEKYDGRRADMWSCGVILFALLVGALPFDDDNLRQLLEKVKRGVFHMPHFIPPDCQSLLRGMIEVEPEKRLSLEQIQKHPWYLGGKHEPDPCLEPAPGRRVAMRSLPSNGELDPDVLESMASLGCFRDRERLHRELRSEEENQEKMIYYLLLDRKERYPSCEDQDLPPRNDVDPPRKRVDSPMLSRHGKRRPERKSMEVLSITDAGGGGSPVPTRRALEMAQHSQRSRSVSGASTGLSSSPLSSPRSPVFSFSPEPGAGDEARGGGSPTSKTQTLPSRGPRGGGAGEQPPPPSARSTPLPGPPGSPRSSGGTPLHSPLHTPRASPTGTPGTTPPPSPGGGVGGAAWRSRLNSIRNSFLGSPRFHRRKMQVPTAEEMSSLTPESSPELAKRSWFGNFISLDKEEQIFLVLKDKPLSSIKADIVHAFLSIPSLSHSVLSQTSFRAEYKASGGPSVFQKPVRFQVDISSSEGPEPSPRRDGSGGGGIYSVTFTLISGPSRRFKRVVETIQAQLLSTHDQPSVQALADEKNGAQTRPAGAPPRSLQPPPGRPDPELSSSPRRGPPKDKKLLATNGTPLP
# [2] = target: T1, Serine/threonine-protein kinase BRSK1 (Homo sapiens); settings: at 10 µM
# [3] = target: T2, Serine/threonine-protein kinase BRSK2 (Homo sapiens) (UniProt Q8IWQ3); settings: at 1 µM
# T2 sequence (whole entry): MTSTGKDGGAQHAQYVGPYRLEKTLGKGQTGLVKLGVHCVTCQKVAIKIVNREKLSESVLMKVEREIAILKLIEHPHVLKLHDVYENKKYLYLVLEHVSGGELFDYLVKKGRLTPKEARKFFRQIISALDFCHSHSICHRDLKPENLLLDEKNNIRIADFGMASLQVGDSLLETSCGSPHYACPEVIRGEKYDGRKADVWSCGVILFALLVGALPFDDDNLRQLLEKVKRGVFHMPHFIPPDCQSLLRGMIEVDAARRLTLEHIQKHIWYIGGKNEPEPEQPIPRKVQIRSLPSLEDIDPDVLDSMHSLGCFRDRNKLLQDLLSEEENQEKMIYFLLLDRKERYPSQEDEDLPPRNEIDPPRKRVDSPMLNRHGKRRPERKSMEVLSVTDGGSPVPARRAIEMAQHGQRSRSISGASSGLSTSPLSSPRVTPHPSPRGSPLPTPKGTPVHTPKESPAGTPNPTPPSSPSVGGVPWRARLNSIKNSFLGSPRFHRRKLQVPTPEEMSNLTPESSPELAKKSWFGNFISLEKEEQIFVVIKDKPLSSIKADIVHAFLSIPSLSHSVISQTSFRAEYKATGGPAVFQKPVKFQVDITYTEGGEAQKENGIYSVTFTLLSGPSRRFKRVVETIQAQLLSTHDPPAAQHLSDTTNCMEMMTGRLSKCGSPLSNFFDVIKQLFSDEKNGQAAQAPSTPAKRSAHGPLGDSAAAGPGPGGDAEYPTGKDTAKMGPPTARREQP
# [4] = target: T2, Serine/threonine-protein kinase BRSK2 (Homo sapiens); settings: at 10 µM
# [5] = target: T3, Cyclin-dependent kinase 1/cyclin B1 (Homo sapiens) (UniProt P06493+P14635); settings: at 1 µM
# T3 sequence (P06493 whole entry, looked up): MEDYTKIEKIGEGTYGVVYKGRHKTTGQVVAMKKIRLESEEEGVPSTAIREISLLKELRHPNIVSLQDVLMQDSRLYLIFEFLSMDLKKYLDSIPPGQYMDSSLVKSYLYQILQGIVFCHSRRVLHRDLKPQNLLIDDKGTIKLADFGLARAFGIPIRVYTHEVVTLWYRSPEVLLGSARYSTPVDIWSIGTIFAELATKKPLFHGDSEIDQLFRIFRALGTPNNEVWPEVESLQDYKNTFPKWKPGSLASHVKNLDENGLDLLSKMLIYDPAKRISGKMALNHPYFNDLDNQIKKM
# T3 sequence (P14635 whole entry, looked up): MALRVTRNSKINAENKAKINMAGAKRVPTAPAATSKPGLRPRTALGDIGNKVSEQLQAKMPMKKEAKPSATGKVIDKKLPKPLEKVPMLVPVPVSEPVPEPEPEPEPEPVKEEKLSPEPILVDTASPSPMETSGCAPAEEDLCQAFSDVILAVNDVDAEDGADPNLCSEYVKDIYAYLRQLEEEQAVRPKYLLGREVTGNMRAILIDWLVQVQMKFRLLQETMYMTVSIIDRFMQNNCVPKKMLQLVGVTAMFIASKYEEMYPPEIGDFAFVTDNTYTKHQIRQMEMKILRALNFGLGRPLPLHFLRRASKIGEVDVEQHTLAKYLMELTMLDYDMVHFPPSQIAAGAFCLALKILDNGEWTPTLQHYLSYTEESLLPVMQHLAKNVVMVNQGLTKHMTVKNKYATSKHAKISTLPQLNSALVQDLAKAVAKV
# [6] = target: T3, Cyclin-dependent kinase 1/cyclin B1 (Homo sapiens); settings: at 10 µM
# [7] = target: T4, Cyclin-dependent kinase 2/cyclin A (Homo sapiens) (UniProt P24941+P20248+P78396); settings: at 1 µM
# [8] = target: T4, Cyclin-dependent kinase 2/cyclin A (Homo sapiens); settings: at 10 µM
# [9] = target: T5, Cyclin-dependent kinase 2/cyclin E (Homo sapiens) (UniProt P24864+P24941+O96020); settings: at 1 µM
# [10] = target: T5, Cyclin-dependent kinase 2/cyclin E (Homo sapiens); settings: at 10 µM
# [11] = target: T6, CDK3/cyclin E (Homo sapiens) (UniProt P24864+O96020+Q00526); settings: at 1 µM
# T6 sequence (O96020 whole entry, looked up): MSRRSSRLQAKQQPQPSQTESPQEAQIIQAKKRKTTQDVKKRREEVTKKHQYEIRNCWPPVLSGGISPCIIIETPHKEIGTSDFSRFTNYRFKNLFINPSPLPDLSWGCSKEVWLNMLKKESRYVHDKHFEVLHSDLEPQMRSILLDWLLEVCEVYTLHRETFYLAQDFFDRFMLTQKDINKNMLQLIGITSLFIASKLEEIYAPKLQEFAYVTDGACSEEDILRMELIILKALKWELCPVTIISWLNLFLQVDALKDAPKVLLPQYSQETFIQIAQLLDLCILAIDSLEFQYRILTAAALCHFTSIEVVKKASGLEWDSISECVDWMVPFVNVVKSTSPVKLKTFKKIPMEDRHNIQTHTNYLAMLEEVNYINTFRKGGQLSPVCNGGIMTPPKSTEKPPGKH
# T6 sequence (P24864 whole entry, looked up): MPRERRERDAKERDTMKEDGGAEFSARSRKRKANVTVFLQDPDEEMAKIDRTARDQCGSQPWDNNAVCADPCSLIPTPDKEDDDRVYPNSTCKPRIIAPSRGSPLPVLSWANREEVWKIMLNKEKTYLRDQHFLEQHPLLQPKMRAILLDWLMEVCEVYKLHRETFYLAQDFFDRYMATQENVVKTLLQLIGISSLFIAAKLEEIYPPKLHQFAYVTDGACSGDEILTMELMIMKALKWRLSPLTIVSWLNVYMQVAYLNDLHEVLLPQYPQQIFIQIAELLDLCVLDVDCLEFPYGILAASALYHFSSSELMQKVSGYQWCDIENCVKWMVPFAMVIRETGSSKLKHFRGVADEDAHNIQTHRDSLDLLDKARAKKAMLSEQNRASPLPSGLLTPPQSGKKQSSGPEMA
# T6 sequence (Q00526 whole entry, looked up): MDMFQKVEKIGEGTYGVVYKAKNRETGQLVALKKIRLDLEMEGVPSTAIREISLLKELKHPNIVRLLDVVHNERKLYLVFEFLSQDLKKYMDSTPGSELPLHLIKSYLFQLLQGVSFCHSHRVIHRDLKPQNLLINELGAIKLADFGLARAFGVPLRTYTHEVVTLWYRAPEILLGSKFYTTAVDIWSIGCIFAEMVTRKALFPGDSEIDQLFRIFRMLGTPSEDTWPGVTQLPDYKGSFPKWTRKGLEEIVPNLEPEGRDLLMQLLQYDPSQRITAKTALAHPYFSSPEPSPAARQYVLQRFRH
# [12] = target: T6, CDK3/cyclin E (Homo sapiens); settings: at 10 µM
# [13] = target: T7, Cyclin-dependent kinase 5/CDK5 activator 1 (Homo sapiens) (UniProt Q00535+Q15078); settings: at 1 µM
# T7 sequence (Q00535 whole entry): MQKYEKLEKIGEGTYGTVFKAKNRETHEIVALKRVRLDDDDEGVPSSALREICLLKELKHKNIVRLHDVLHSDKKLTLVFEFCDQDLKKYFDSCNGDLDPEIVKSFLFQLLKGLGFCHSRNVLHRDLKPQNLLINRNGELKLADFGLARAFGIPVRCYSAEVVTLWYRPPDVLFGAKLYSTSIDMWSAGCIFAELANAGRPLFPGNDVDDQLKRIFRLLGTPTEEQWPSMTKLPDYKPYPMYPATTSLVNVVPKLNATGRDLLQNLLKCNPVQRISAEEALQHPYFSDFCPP
# T7 sequence (Q15078 99-307 partner limits assumed): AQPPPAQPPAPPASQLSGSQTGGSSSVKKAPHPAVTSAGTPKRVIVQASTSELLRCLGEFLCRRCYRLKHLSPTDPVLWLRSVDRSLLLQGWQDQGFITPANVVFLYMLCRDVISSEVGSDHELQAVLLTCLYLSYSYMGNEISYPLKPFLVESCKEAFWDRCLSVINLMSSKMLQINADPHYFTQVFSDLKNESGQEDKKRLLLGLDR
# [14] = target: T7, Cyclin-dependent kinase 5/CDK5 activator 1 (Homo sapiens); settings: at 10 µM
# [15] = target: T7, Cyclin-dependent kinase 5/CDK5 activator 1 (Homo sapiens); settings: at 1 µM; remark: listed apart in the source
# [16] = target: T7, Cyclin-dependent kinase 5/CDK5 activator 1 (Homo sapiens); settings: at 10 µM; remark: listed apart in the source
# [17] = target: T8, CDK6/cyclin D3 (Homo sapiens) (UniProt P30281+Q00534); settings: at 1 µM
# [18] = target: T8, CDK6/cyclin D3 (Homo sapiens); settings: at 10 µM
# [19] = target: T9, Cyclin-dependent kinase 7/ cyclin H (Homo sapiens) (UniProt P51946+P50613); settings: at 1 µM
# [20] = target: T9, Cyclin-dependent kinase 7/ cyclin H (Homo sapiens); settings: at 10 µM
SMILES,residual activity [1],residual activity [2],residual activity [3],residual activity [4],residual activity [5],residual activity [6],residual activity [7],residual activity [8],residual activity [9],residual activity [10],residual activity [11],residual activity [12],residual activity [13],residual activity [14],residual activity [15],residual activity [16],residual activity [17],residual activity [18],residual activity [19],residual activity [20]
O=C1Nc2ccc(Cl)cc2/C1=C/c1cc(Cl)c(O)c(Cl)c1,40%,29%,86%,47%,95%,97%,118%,79%,95%,97%,90%,73%,97%,77%,97%,80%,89%,86%,84%,87%
O=c1c(-c2ccc(F)cc2)c(-c2ccncc2)[nH]n1-c1ccc(Cl)cc1,100%,59%,–,76%,–,–,99%,–,–,102%,–,–,–,–,–,–,–,–,–,–
CC(C)(C)n1nc(Cc2cccc3ccccc23)c2c(N)ncnc21,90%,91%,111%,98%,106%,92%,130%,57%,107%,69%,86%,63%,110%,82%,87%,86%,87%,97%,86%,90%
Cn1c2ccccc2c2c3c(c4c5ccccc5n(CCC#N)c4c21)CNC3=O,6%,6%,7%,6%,20%,18%,22%,17%,7%,12%,–,–,5%,4%,3%,6%,48%,38%,74%,79%
O=C1NC(=O)c2c1c1c3ccccc3[nH]c1n1cncc21,32%,25%,23%,17%,83%,53%,64%,61%,58%,35%,48%,27%,49%,30%,52%,30%,62%,28%,87%,69%
NC(=O)c1ccc(-c2nc(-c3ccc4c(c3)OCCO4)c(-c3ccccn3)[nH]2)cc1,99%,77%,119%,97%,–,–,96%,85%,92%,87%,–,–,–,84%,96%,80%,–,–,92%,81%
O=C1C(Cl)=C(N2C(=O)CCC2=O)C(=O)c2ccccc21,82%,79%,118%,92%,–,–,86%,89%,95%,98%,97%,85%,95%,86%,119%,85%,98%,86%,–,89%
O=C1NC(=O)C(c2c[nH]c3ccccc23)=C1c1c[nH]c2ccccc12,27%,35%,73%,35%,–,39%,97%,19%,79%,30%,–,29%,74%,28%,76%,42%,–,–,76%,32%
CC(C)(C)c1nc2c3ccc(F)cc3c3c(=O)[nH]ccc3c2[nH]1,32%,7%,13%,4%,–,–,–,–,–,–,–,54%,–,–,–,–,71%,50%,69%,–
O=c1cc(N2CCNCC2)oc2c(-c3ccccc3)cccc12,70%,74%,98%,95%,104%,102%,125%,87%,–,103%,102%,84%,100%,71%,100%,82%,93%,94%,94%,81%
CC(C)c1nn(-c2c(Cl)cccc2Cl)c2nc(Cc3ccc(OCCO)cc3)[nH]c(=O)c12,70%,78%,–,93%,3%,0%,0%,0%,-1%,-3%,-1%,-1%,0%,-1%,-1%,-1%,43%,9%,15%,1%
O=C1NC(=O)C(c2cn(CCCO)c3ncccc23)=C1c1cnccn1,94%,84%,–,74%,72%,63%,84%,59%,87%,64%,93%,70%,73%,51%,90%,61%,–,–,71%,54%
O=C(NC(NC(=S)Nc1ccc(F)c([N+](=O)[O-])c1)C(Cl)(Cl)Cl)C(c1ccccc1)c1ccccc1 (centres undefined),91%,63%,93%,73%,–,–,–,96%,90%,77%,100%,93%,98%,–,–,83%,97%,94%,–,–
Nc1n[nH]c2nc3ccccc3nc12,80%,48%,–,–,96%,59%,86%,44%,83%,46%,83%,28%,80%,35%,92%,41%,92%,69%,89%,76%
Oc1cccc(-c2nc(N3CCOCC3)c3oc4ncccc4c3n2)c1,95%,84%,96%,100%,–,–,129%,93%,–,–,118%,97%,–,–,92%,91%,91%,67%,86%,96%
CCCC(=O)Oc1ccc2[nH]c(C(=O)c3cc4ccccc4[nH]3)cc2c1,90%,91%,96%,–,–,–,133%,99%,105%,95%,95%,74%,–,95%,74%,87%,79%,74%,83%,97%
Cc1cc(C)c(/C=C2\C(=O)Nc3ccccc32)[nH]1,75%,57%,100%,48%,–,–,–,–,–,–,–,69%,–,–,–,–,–,60%,64%,32%
Nc1nc(Nc2ccc(S(N)(=O)=O)cc2)nn1C(=O)c1c(F)cccc1F,55%,12%,40%,15%,1%,0%,-1%,1%,2%,-1%,3%,0%,0%,0%,-1%,0%,57%,12%,57%,10%
O=C(c1ccccc1)c1ccc(N2CCOCC2)cc1O,83%,119%,112%,113%,–,94%,119%,72%,–,–,96%,97%,–,88%,91%,96%,–,89%,87%,–
O=C(O)/C=C/c1cc(Br)c(Br)c(Br)c1Br,103%,49%,91%,45%,109%,56%,–,67%,100%,91%,103%,87%,94%,84%,–,76%,100%,95%,104%,89%
Nc1ncnc2c1cnn2-c1ccccc1,23%,23%,97%,54%,–,–,125%,94%,98%,–,95%,86%,–,–,92%,79%,95%,85%,86%,88%
Nc1ncnc2[nH]nc(Nc3ccc(F)cc3)c12,74%,18%,65%,12%,–,21%,–,49%,91%,59%,–,39%,98%,–,110%,–,107%,78%,98%,–
O=C(c1cc2cc(O)ccc2[nH]1)c1cc2cc(O)ccc2[nH]1,5%,7%,37%,6%,60%,15%,78%,9%,50%,13%,51%,8%,23%,4%,37%,6%,38%,7%,76%,41%
COc1cc2nccc(Oc3ccc(NC(=S)NC(=O)c4ccccc4C)cc3)c2cc1OC,100%,56%,89%,89%,–,–,–,–,–,–,89%,74%,85%,86%,97%,86%,78%,77%,75%,87%
O=C(CCCc1ccc(-c2ccccc2F)cc1)Nc1ccc(O)cc1,102%,83%,107%,105%,–,–,96%,98%,101%,92%,102%,94%,104%,99%,111%,99%,103%,98%,98%,105%
